Laboratory results from PubChem BioAssay (NCI).
This is part of a sample that, as a whole, favours compounds with a hit. Of some 83,000 tested, about 20% had one in any assay.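 Single-concentration screen, 48 h exposure, 96-well plates. Endpoint: percent growth. Below 10 = active.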

Key:
Assay in all cases: NCI-60 one-dose screen, 48 h (100 = growth as untreated, 0 = no growth, -100 = all killed)
DU-145 prostate = conditions: 10 µM
K-562 leukemia = conditions: 10 µM
MALME-3M melanoma = conditions: 10 µM
MDA-MB-231 breast = conditions: 10 µM
RXF 393 renal = conditions: 10 µM
SF-268 CNS = conditions: 10 µM
SF-295 CNS = conditions: 10 µM
SF-539 CNS = conditions: 10 µM
UACC-257 melanoma = conditions: 10 µM
M14 melanoma = conditions: 10 µM
HCT-15 colon = conditions: 10 µM
HT29 colon = conditions: 10 µM
SNB-75 CNS = conditions: 10 µM
SNB-19 CNS = conditions: 10 µM
U251 CNS = conditions: 10 µM
PC-3 prostate = conditions: 10 µM
SK-MEL-5 melanoma = conditions: 10 µM
UACC-62 melanoma = conditions: 10 µM unless noted
LOX IMVI melanoma = conditions: 10 µM
SK-MEL-28 melanoma = conditions: 10 µM

Measured: growth

Cc1cc(C(C)(C)C)cc(C)c1Br
inactive: DU-145 prostate 121% | K-562 leukemia 111% | MALME-3M melanoma 135% | MDA-MB-231 breast 108% | RXF 393 renal 113% | SF-268 CNS 102% | SF-295 CNS 103% | SF-539 CNS 94.9% | UACC-257 melanoma 105% | M14 melanoma 98.5% | HCT-15 colon 109% | HT29 colon 113% | SNB-75 CNS 94.6% | SNB-19 CNS 106% | U251 CNS 113% | PC-3 prostate 75.3% | SK-MEL-5 melanoma 111% | UACC-62 melanoma 108% | LOX IMVI melanoma 96.1% | SK-MEL-28 melanoma 109%

Cc1ccc(C(=O)NC2c3ccccc3Oc3ccccc32)cc1
inactive: DU-145 prostate 88.2% | K-562 leukemia 14.3% | MALME-3M melanoma 53.2% | MDA-MB-231 breast 58.4% | RXF 393 renal 74.9% | SF-268 CNS 64.1% | SF-295 CNS 24.8% | SF-539 CNS 61.3% | UACC-257 melanoma 57.7% | M14 melanoma 36% | HCT-15 colon 39.6% | HT29 colon 23.4% | SNB-75 CNS 34.9% | SNB-19 CNS 49% | U251 CNS 56.5% | PC-3 prostate 53.4% | SK-MEL-5 melanoma 62.7% | SK-MEL-28 melanoma 61.4%

N#CCCN(CCCN1CCOCC1)CN1C(=O)c2ccccc2C1=O
inactive: DU-145 prostate 109% | K-562 leukemia 91.6% | MALME-3M melanoma 87.6% | MDA-MB-231 breast 113% | RXF 393 renal 98% | SF-268 CNS 115% | SF-295 CNS 98.6% | SF-539 CNS 110% | UACC-257 melanoma 107% | M14 melanoma 125% | HCT-15 colon 104% | HT29 colon 107% | SNB-75 CNS 87.7% | SNB-19 CNS 110% | U251 CNS 100% | PC-3 prostate 105% | SK-MEL-5 melanoma 96.8% | UACC-62 melanoma 107% | LOX IMVI melanoma 101% | SK-MEL-28 melanoma 101%

CCC/C=C(\C)C(C)(C#N)C(=O)OCC (stereo unspecified)
inactive: DU-145 prostate 124% | K-562 leukemia 100% | MALME-3M melanoma 107% | MDA-MB-231 breast 122% | RXF 393 renal 105% | SF-268 CNS 118% | SF-295 CNS 112% | SF-539 CNS 102% | UACC-257 melanoma 86.2% | M14 melanoma 116% | HCT-15 colon 113% | HT29 colon 109% | SNB-75 CNS 87.8% | SNB-19 CNS 102% | U251 CNS 102% | PC-3 prostate 101% | SK-MEL-5 melanoma 103% | UACC-62 melanoma 102% | LOX IMVI melanoma 99.9% | SK-MEL-28 melanoma 109%

N#CC1(Nc2ccc3c4c(cccc24)CC3)CCCCC1
inactive: DU-145 prostate 103% | K-562 leukemia 89.7% | MALME-3M melanoma 93.1% | MDA-MB-231 breast 99.8% | RXF 393 renal 89.8% | SF-268 CNS 97% | SF-295 CNS 98.8% | SF-539 CNS 108% | UACC-257 melanoma 92.9% | M14 melanoma 113% | HCT-15 colon 106% | HT29 colon 89.1% | SNB-75 CNS 78.6% | SNB-19 CNS 107% | U251 CNS 99.8% | PC-3 prostate 90.8% | SK-MEL-5 melanoma 91.6% | UACC-62 melanoma 106% | SK-MEL-28 melanoma 103%

CC1CCC2C(C)(C)C3CC12CC1OC13C (stereo unspecified)
inactive: DU-145 prostate 117% | K-562 leukemia 123% | MALME-3M melanoma 107% | MDA-MB-231 breast 110% | RXF 393 renal 98.9% | SF-268 CNS 110% | SF-295 CNS 104% | SF-539 CNS 98.9% | UACC-257 melanoma 113% | M14 melanoma 109% | HCT-15 colon 97.7% | HT29 colon 107% | SNB-75 CNS 97.5% | SNB-19 CNS 102% | U251 CNS 102% | PC-3 prostate 99.5% | SK-MEL-5 melanoma 96.9% | UACC-62 melanoma 103% | LOX IMVI melanoma 98.3% | SK-MEL-28 melanoma 103%

O=C(/C=C/C(=O)c1ccccc1)c1ccccc1
inactive: DU-145 prostate 115% | K-562 leukemia 41.9% | MALME-3M melanoma 131% | MDA-MB-231 breast 110% | RXF 393 renal 118% | SF-268 CNS 107% | SF-295 CNS 99% | SF-539 CNS 114% | UACC-257 melanoma 119% | M14 melanoma 111% | HCT-15 colon 79.2% | HT29 colon 100% | SNB-75 CNS 104% | SNB-19 CNS 109% | U251 CNS 93.6% | PC-3 prostate 125% | SK-MEL-5 melanoma 105% | UACC-62 melanoma 93.4% | LOX IMVI melanoma 92.1% | SK-MEL-28 melanoma 117%

Cc1cccc(C(=O)N(C(C)C)C(C)C)c1
inactive: DU-145 prostate 103% | K-562 leukemia 104% | MALME-3M melanoma 95.5% | MDA-MB-231 breast 109% | RXF 393 renal 107% | SF-268 CNS 99% | SF-295 CNS 90.4% | SF-539 CNS 96.3% | UACC-257 melanoma 87.3% | M14 melanoma 96.1% | HCT-15 colon 96.7% | HT29 colon 92.8% | SNB-75 CNS 95% | SNB-19 CNS 99.6% | U251 CNS 92.5% | PC-3 prostate 92.8% | SK-MEL-5 melanoma 95.3% | LOX IMVI melanoma 96.1% | SK-MEL-28 melanoma 103%

CCCCNC1(C#N)CCN(Cc2ccccc2)CC1
inactive: DU-145 prostate 135% | K-562 leukemia 114% | MALME-3M melanoma 94.7% | MDA-MB-231 breast 104% | RXF 393 renal 107% | SF-268 CNS 129% | SF-295 CNS 97.2% | SF-539 CNS 99.8% | UACC-257 melanoma 107% | M14 melanoma 76.6% | HCT-15 colon 108% | HT29 colon 106% | SNB-75 CNS 84.2% | SNB-19 CNS 91.1% | U251 CNS 101% | PC-3 prostate 96.1% | SK-MEL-5 melanoma 107% | UACC-62 melanoma 95% | LOX IMVI melanoma 99.7% | SK-MEL-28 melanoma 102%
